# Measured values as given in PubChem BioAssay (NCI).
# This is part of a sample that, as a whole, favours compounds with a hit. Of some 83,000 tested, about 20% had one in any assay.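 Single-dose data. Exposure time 48 hours. Values below 10 considered active.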 Calls of active or inactive are those of the source.
# Tested on: HL-60(TB) leukemia
# Assay: NCI-60 one-dose screen, 48 h (100 = growth as untreated, 0 = no growth, -100 = all killed)
# Conditions: 10 µM unless noted
row,SMILES,growth
1,O=C(Nc1cccnc1Nc1ccccc1)c1cn(Cc2cccc(Oc3ccccc3)c2)nn1,18.9% (inactive)
2,COc1ccc2cc(-c3nn(-c4ccc(C(=O)O)cc4)cc3CO)ccc2c1,50.3% (inactive)
3,COc1ccc(-c2cc(-c3ccc(Nc4ccnc5cc(Cl)ccc45)cc3)nc(N3CCOCC3)n2)cc1,7.25% (active)
4,CN(C)C(=O)Nc1nc2cc(Cl)c(Cl)cc2[nH]1,-29.9% (active)
5,O=C(NCc1cccc(CNC(=O)Nc2nc3ccccc3[nH]2)c1)Nc1nc2ccccc2[nH]1,10.1% (inactive)
6,Cc1cc(C)nc(NS(=O)(=O)c2ccc(Nc3nc4nc(SCc5ccccc5)nc(-c5ccc(O)cc5)c4c(=O)[nH]3)cc2)n1,86.3% (inactive)
7,Cc1ccc(/C=C(/C#N)n2nnc3cccc(F)c32)cc1,-18.2% (active)
8,CN(C)CCOc1nc2c3cc([N+](=O)[O-])ccc3nn2c2ccccc12,11.7% (inactive)
9,N#Cc1nc2c(S(=O)(=O)c3ccc(Cl)cc3)c(N)n(Nc3cccc(Cl)c3)c2nc1C#N,40.1% (inactive)
10,O=C(CCCOc1ccc(Br)cc1)Nc1ncc(Cc2ccc(F)cc2)s1,34.7% (inactive)
11,S=c1cnc2ccccc2[nH]1,86.4% (inactive)
12,COc1ccc2c(c1)c(-c1nc(-c3cn(C)c4ncccc34)cs1)cn2CCCN1CCCCC1,4.1% (active)
13,COCCCNc1nc(NC(=O)c2cc(Br)cc(C(F)(F)F)c2)cc(-c2cccnc2)n1,94.6% (inactive)
14,N/C(=N\c1nc2ccccc2s1)NC(=O)Nc1ccccc1,12.8% (inactive)
